In the library only some 9.2% were active in any assay of this set; here they are far more common.
ELG1 DNA repair: ELG1-dependent DNA repair inhibition. 330,000 tested, 2.3% active. HEK293T ELG1-luciferase reporter, luminescence, 16 h; DNA damage induced by 5-fluorouridine. Potency, µM (titrated, usually from 46.1 µM), without a hit: at the highest dose activity change, negative = inhibition, actives largely listed as inhibitors; also: % is scaled to controls: 0 for no effect and ±100 for the full control effect; nearly all actives have a fitted effect of over 55% in size
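Reporter activity after DNA damage by 5-fluorouridine is monitored. Compound-treated cells incubate 16 hr at 37 °C, then ONE-Glo is added for 30 min before luminescence reading.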
FLuc counter: counter-screen for miR-21 project: firefly luciferase inhibitors or activators. P08659. purified FLuc, Km substrates, luminescence inhibition. Potency, µM (titrated, usually from 57.5 µM), for inactives: top-dose activity change, negative = inhibition, most hits filed as inhibitors. 360,000 tested, 6.9% active. AID 588342;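 also: plate controls were vehicle for no effect and reference inhibitor for full effect; nearly all actives have a fitted effect of over 55% in size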
Target sequence (P08659 whole entry, looked up): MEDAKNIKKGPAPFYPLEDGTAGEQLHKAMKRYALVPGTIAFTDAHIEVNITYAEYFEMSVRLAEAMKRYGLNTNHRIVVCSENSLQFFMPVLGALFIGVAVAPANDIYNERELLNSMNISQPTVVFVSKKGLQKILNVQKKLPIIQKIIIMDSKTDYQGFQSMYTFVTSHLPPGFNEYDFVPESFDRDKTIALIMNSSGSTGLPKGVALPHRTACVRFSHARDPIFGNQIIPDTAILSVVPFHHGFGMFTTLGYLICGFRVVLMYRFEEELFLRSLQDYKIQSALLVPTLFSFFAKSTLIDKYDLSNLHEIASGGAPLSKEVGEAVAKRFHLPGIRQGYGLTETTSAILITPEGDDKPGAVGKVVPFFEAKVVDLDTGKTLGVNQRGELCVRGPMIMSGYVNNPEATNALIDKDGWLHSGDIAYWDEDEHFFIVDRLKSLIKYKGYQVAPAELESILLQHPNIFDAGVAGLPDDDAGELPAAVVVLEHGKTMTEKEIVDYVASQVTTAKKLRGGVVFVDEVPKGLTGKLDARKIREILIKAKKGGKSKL
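Purified P. pyralis luciferase, 10 nM final, with Km-level 10 uM D-luciferin and 10 uM ATP in 50 mM Tris acetate pH 7.5, 10 mM Mg acetate, 0.01% Tween-20, 0.05% BSA; 6-point qHTS titration about 60 µM downward; luminescence read.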
Rab9 promoter act: activators of Rab9 promoter | Huh7 Rab9 promoter-luciferase reporter, luminescence, 24 h | Potency, µM (series often up to 9.22 µM), inactives show at the highest dose activation, negative = inhibition, actives largely listed as activators | 320,000 tested, 2.8% active; also: % of control where 0% means no effect; nearly all actives have a fitted effect of over 60% in size
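Huh7 cells stably carrying Rab9 promoter–luciferase reporter, plated 1500 cells/well, compound added after 2 h and incubated 24 h at 37 °C; luciferase luminescence then read after 10 min with detection reagent.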
SMN2 splice enh: increases expression of the SMN2 splice variant. HEK293 SMN2-luciferase splicing reporter, luminescence, 30-36 h. Potency, µM (doses to about 46.1 µM), for inactives: top-dose activity change, positive = activation, hits mostly activators. 210,000 tested, 2.8% active; also: % of control where 0% means no effect; nearly all actives have a fitted effect of over 55% in size
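HEK293 cells carry an SMN2 minigene-luciferase reporter in which exon 7 inclusion puts luciferase in frame. Cells were seeded at 2000 cells/well, attached for 10-12 hours, then exposed to compounds for 30-36 hours at 37C before ONE-Glo luminescence.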
ELG1 genotoxic: inducers of genotoxicity in HEK293T ELG1-luciferase cells | HEK293T ELG1-luciferase reporter, luminescence, 16 h | Potency, µM (titrated, usually from 46 µM), for inactives: top-dose activity change, positive = activation, most hits filed as activators | 330,000 tested, 1.3% active | AID 504466; also: % of control where 0% means no effect; nearly all actives have a fitted effect of over 60% in size
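Cells (2,000/well) expressing the ELG1-luciferase fusion are dosed by pin tool and kept 16 hr at 37 °C, 5% CO2. Signal comes from ONE-Glo luciferase reagent after 30 min at room temperature.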
NPC1 prom act: NPC1 promoter activation; Huh7 NPC1 promoter luciferase reporter, 24 h; Potency, µM (series often up to 9.22 µM), for inactives: at the highest dose activation, usual class: activators; 320,000 tested, 2.4% active; AID 485313; also: % of control where 0% means no effect; nearly all actives have a fitted effect of over 60% in size
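Huh7 cells stably carrying NPC1 promoter–luciferase, plated in Opti-MEM with 10% FBS for 2 h, were exposed to compound in DMSO for 24 h at 37 °C; luciferase reagent was added for 10 min and luminescence read.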
Starred values were filed as active, the others as inactive; [ ] = remark or other dose. Calls follow the shape of the dose curve; as a rule, active = well fitted curve in the direction sought with a large enough effect; inconclusive = small, poorly fitted or top-dose-only effect, or another doubt; inactive = no such curve, though single readings can be large; an effect the other way counts as inactive or inconclusive. Potency is read from the fitted curve at half-maximal effect.

Screening CC1=C(C(=O)NCc2ccc(Cl)cc2)C2(CCCCC2)OC1=O returned FLuc counter -9%.
CC1=C/C(=C(\c2cc(C)c(O)c(Br)c2)c2ccccc2S(=O)(=O)O)C=C(Br)C1=O was read as ELG1 DNA repair inconclusive, FLuc counter 9.5µM*, Rab9 promoter act -13%, ELG1 genotoxic -25% and NPC1 prom act -9%.
For COc1ccc(/C=C2\SC(N)=NC2=O)cc1 the results were ELG1 DNA repair -11%, FLuc counter 15µM*, Rab9 promoter act 25%, ELG1 genotoxic 4% and NPC1 prom act 2%.
For Fc1cccc(Cl)c1-c1nnc2ccc(C(F)(F)F)cn12 the results were ELG1 DNA repair -1%, FLuc counter 0%, Rab9 promoter act 2%, ELG1 genotoxic 1% and NPC1 prom act 0%.
`O=C(NC(=S)NC1CCCCCC1)c1cncc(Br)c1` gave ELG1 DNA repair inconclusive, FLuc counter inconclusive, Rab9 promoter act 20%, SMN2 splice enh 16µM*, ELG1 genotoxic inconclusive and NPC1 prom act inconclusive.
Screening Cc1nc(N)sc1-c1csc(Nc2ccccn2)n1 returned ELG1 DNA repair inconclusive, FLuc counter 6.7µM*, Rab9 promoter act 1.6µM*, SMN2 splice enh 8.9µM*, ELG1 genotoxic inconclusive and NPC1 prom act 2.2µM*.
Screening Cc1cc(NC(=O)Nc2ccc3c(ccn3C)c2)sn1 returned Rab9 promoter act 6.5µM*, SMN2 splice enh inconclusive and NPC1 prom act 7.3µM*.
Screening CCN(CC)C(=O)Cn1cc(SCC(=O)Nc2ccccc2F)c2ccccc21 returned FLuc counter 2%.
Screening Cc1ccccc1N1CCN(C2CCCN(C(=O)CCN3CCCO3)C2)CC1 (configuration not stated) returned ELG1 DNA repair -4%, FLuc counter 2%, Rab9 promoter act 4%, ELG1 genotoxic 1% and NPC1 prom act 2%.
For O=C(Nc1ccc(Br)cc1Cl)c1ccc2c(=O)n3c(nc2c1)CCC3 the results were ELG1 DNA repair inconclusive, FLuc counter 21µM*, Rab9 promoter act 3.5µM*, ELG1 genotoxic 6.5µM* and NPC1 prom act 3.5µM*.
For C/C(Cl)=C/Cn1c(N2CCCC2)nc2c1c(=O)n(C)c(=O)n2C the results were ELG1 DNA repair inconclusive, FLuc counter 6%, Rab9 promoter act -2%, SMN2 splice enh -16%, ELG1 genotoxic -6% and NPC1 prom act -5%.
For COc1ccccc1C(=O)Nc1ccc(OCC(=O)N2CC(C)OC(C)C2)cc1 (configuration not stated) the results were ELG1 DNA repair inconclusive, FLuc counter 5.4µM*, Rab9 promoter act -5%, ELG1 genotoxic 9% and NPC1 prom act 0%.
For CC(=O)N1N=C(c2ccc(C)o2)CC1c1ccc(Br)cc1 (configuration not stated) the results were ELG1 DNA repair inconclusive, FLuc counter inconclusive, Rab9 promoter act inconclusive, SMN2 splice enh inconclusive, ELG1 genotoxic inconclusive and NPC1 prom act 2.5µM*.
For CC(C)COC(=O)c1ccc2c(c1O)C(=O)c1ccccc1C2=O the results were ELG1 DNA repair inconclusive, FLuc counter 1.3µM*, Rab9 promoter act 3.2µM*, SMN2 splice enh inconclusive, ELG1 genotoxic 1.3µM* and NPC1 prom act 2µM*.
O=C(N/N=C1\CCc2ccccc21)c1ccncc1 was read as ELG1 DNA repair inconclusive, FLuc counter 21µM*, Rab9 promoter act inconclusive, SMN2 splice enh 20µM*, ELG1 genotoxic inconclusive and NPC1 prom act inconclusive.
CCCCC1CCC(C(=O)N2CC(=O)Nc3ccc(C)cc3C2c2ccc(F)cc2)CC1 (configuration not stated) was read as FLuc counter -7% and SMN2 splice enh 4%.
Screening CCOc1ccc(C(C)=O)cc1COC(=O)c1ccccc1C(=O)N(C)Cc1ccccc1 returned ELG1 DNA repair inconclusive, FLuc counter 2%, Rab9 promoter act -3%, ELG1 genotoxic -7% and NPC1 prom act 0%.
`COc1ccccc1N1CCN(C(CNC(=O)C(=O)NCCc2ccccc2)c2cccnc2)CC1` (configuration not stated) gave FLuc counter -13%.
`COc1cccc2c1OCC/C2=N\NC(=O)COc1ccc(C)cc1` gave ELG1 DNA repair 14%, FLuc counter 15µM*, Rab9 promoter act 1%, SMN2 splice enh 30%, ELG1 genotoxic 7% and NPC1 prom act -1%.
Screening Cc1ccc(CN2CCc3c(OCc4ccc(F)cc4)cccc3C2=O)cc1 returned ELG1 DNA repair 5.8µM*, FLuc counter -1%, Rab9 promoter act -16%, SMN2 splice enh -59%, ELG1 genotoxic 1% and NPC1 prom act -11%.
Screening Nc1nonc1C(=O)NCCNC(=O)c1cccc(Cl)c1 returned ELG1 DNA repair 7%, FLuc counter 0%, Rab9 promoter act -3%, ELG1 genotoxic -1% and NPC1 prom act 2%.
Screening Cc1cccc(N2CCN(C(=O)c3ccc(Cl)c(S(=O)(=O)NCc4ccco4)c3)CC2)c1C returned ELG1 DNA repair 18µM*, FLuc counter -1%, Rab9 promoter act -1%, SMN2 splice enh -24%, ELG1 genotoxic -16% and NPC1 prom act -7%.
O=Cc1cn(CC(=O)Nc2ccccc2)c2ccccc12 was read as ELG1 DNA repair -19%, FLuc counter -9%, Rab9 promoter act -1%, ELG1 genotoxic -9% and NPC1 prom act 0%.
For Cn1ccs/c1=N\C(=O)Nc1ccccc1 the results were ELG1 DNA repair inconclusive, FLuc counter 11µM*, Rab9 promoter act 3.2µM*, ELG1 genotoxic inconclusive and NPC1 prom act 2.5µM*.
For CCOc1cc(C(N)=O)cc(Br)c1OCC the results were ELG1 DNA repair 8.2µM*, FLuc counter 2%, Rab9 promoter act 1%, SMN2 splice enh -13%, ELG1 genotoxic -19% and NPC1 prom act -3%.
CCOC(=O)c1sc2nc3c(cc2c1N)COC(C)(CC)C3 (configuration not stated) was read as ELG1 DNA repair inconclusive, FLuc counter 1.3µM*, Rab9 promoter act 0.79µM*, SMN2 splice enh 10µM*, ELG1 genotoxic inconclusive and NPC1 prom act 0.79µM*.
For CC(C)[C@@H](CO)NC(=O)c1ccc2c3n(nc2c1)-c1ccccc1CO3 the results were ELG1 DNA repair inconclusive, FLuc counter 1.7µM*, Rab9 promoter act inconclusive, ELG1 genotoxic inconclusive and NPC1 prom act 0.5µM*.
